According to PubChem BioAssay (NCATS):
Records with an inconclusive call do not appear. Calls of active or inactive are those of the source. Calls come from the whole dose curve; as a rule, active = well fitted cell-killing curve with a large enough effect; inconclusive = small, poorly fitted or top-dose-only effect, or effect the other way; inactive = no such curve, though single readings can be large or run the other way.

Test: Quantitative High-Throughput drug screen in 47 multiple myeloma cell lines against the NCATS MIPE library collection: KMS12BM_JCRB cell viability assay (AID 1918971); note: nearly all actives have a fitted effect of over 35% in size
Conditions: KMS12BM myeloma viability, CellTiter-Glo ATP, 48 h; series mostly up to 45.8 µM
How it was run: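 Steps: seed 500 cells per well; pin-transfer MIPE 4.0 library; incubate 48 h at 37C, 5% CO2, humidified; add CellTiter-Glo, 5 min room temperature; read luminescence.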
Potency is the fitted concentration of half-maximal effect.

SMILES	Potency
O=C(C=Cc1ccc(O)cc1)c1ccc(O)cc1O	20.9 µM (active)
CCc1cc(-c2n[nH]c(C)c2-c2ccc3c(c2)OCCO3)c(O)cc1O	5.26 µM (active)
CCCCCCCCCCCCCC(=O)N[C@H](CO)[C@H](O)c1ccc([N+](=O)[O-])cc1	23.5 µM (active)
COc1ccc(CCN(C)CCCOc2ccc(S(=O)(=O)c3[nH]c4ccccc4c3C(C)C)cc2)cc1OC	23.5 µM (active)
Clc1ccc(COC(Cn2ccnc2)c2ccc(Cl)cc2Cl)c(Cl)c1 (stereo not drawn)	20.9 µM (active)
CCOc1ccccc1N=Nc1c(C)[nH]n(-c2nc(-c3ccccc3)cs2)c1=O	16.6 µM (active)
CN(C(Cc1ccc(OS(=O)(=O)c2cccc3cnccc23)cc1)C(=O)N1CCN(c2ccccc2)CC1)S(=O)(=O)c1cccc2cnccc12 (stereo not drawn)	10.5 µM (active)
COc1cc(Cl)cn2c(-c3cccc(NC4CNC4)n3)cnc12	20.9 µM (active)
CC(=O)OCC(=O)[C@@]1(O)CC[C@H]2[C@@H]3CCC4=CC(=O)C=C[C@]4(C)[C@@H]3[C@@H](O)C[C@@]21C	0.187 µM (active)
COc1cc2nc(-c3cc(F)ccc3O)nc(N[C@@H]3CNC[C@@H]3C(C)(C)O)c2cc1OC	20.9 µM (active)
Cc1nn(Cc2ccccc2Cl)c(C)c1CN(C)CC(O)COc1ccc(Cl)cc1 (stereo not drawn)	23.5 µM (active)
O=S(=O)(NCCNCC=Cc1ccc(Br)cc1)c1cccc2cnccc12	16.6 µM (active)
C=CC[N+]1([C@H]2C[C@H]3[C@@H]4CC[C@H]5C[C@H](O)[C@@H](N6CCOCC6)C[C@]5(C)[C@@H]4CC[C@]3(C)[C@H]2OC(C)=O)CCCC1	inactive
